# Measurements as given in article PMC7862700, “An all-to-all approach to the identification of sequence-specific readers for epigenetic DNA modifications on cytosine”.
# Key:
# Experiment in all cases: DAPPL (digital affinity profiling via proximity ligation, sequencing); 10 mM Tris-HCl pH 7.5, 50 mM NaCl, 1 mM DTT, 4% glycerol, room temperature, 30 min; GST-TFs on glutathione beads, 16-mer random dsDNA library, 0.1% formaldehyde crosslink after washing; high values mean tight binding
# FLI1 = target: T1, FLI1 (Homo sapiens, UniProt Q01543 1-452); conditions: protein: recombinant; tags: N-terminal GST; dsDNA, one strand shown
# T1 sequence: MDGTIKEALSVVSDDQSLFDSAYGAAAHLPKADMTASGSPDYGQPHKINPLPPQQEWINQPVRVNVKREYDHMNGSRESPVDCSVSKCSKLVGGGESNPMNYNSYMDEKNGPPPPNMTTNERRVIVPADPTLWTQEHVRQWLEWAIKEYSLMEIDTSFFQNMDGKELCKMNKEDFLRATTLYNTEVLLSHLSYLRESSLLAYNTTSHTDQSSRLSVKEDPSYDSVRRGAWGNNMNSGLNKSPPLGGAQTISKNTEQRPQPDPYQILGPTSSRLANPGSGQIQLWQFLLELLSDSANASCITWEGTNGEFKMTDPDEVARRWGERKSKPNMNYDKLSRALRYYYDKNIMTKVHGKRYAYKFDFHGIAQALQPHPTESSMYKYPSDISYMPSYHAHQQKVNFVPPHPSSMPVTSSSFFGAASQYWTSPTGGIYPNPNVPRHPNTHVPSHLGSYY
# Summary of the method: (§1)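 The binding signal reported is, for every hexamer, its read frequency for a factor over its read frequency for the tag-only sample. Reads came from pools of yeast-expressed, GST-fused human transcription factors on glutathione beads, barcoded with DNA and mixed with that sample, which were incubated with 200 nmole of a random double-stranded 16-mer DNA library in Tris/NaCl/DTT/glycerol buffer at room temperature for 30 min. After washing, the pools were crosslinked with 0.1% formaldehyde, proximity-ligated with BsaI/T4 ligase for 1 h at 37 °C, PCR-amplified and sequenced on an Illumina NextSeq500.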
# ELK1 = target: T2, ELK1 (Homo sapiens, UniProt P19419 1-428); conditions: protein: recombinant; tags: N-terminal GST; dsDNA, one strand shown
# T2 sequence: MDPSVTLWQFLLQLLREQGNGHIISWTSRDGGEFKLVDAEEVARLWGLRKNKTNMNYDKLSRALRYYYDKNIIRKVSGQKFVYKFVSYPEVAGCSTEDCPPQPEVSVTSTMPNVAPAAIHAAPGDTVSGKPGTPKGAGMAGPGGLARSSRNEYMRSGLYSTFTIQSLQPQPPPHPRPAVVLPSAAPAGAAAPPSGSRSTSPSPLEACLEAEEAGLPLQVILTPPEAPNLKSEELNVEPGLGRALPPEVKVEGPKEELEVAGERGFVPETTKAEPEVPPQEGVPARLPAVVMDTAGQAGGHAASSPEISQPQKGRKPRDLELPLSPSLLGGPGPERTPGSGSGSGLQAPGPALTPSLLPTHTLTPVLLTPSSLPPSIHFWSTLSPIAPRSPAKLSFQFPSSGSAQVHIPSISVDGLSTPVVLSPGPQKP
# Summary of the method: as §1
# GABPA = target: T3, GABPA (Homo sapiens, UniProt Q06546 1-454); conditions: protein: recombinant; tags: N-terminal GST; dsDNA, one strand shown
# T3 sequence: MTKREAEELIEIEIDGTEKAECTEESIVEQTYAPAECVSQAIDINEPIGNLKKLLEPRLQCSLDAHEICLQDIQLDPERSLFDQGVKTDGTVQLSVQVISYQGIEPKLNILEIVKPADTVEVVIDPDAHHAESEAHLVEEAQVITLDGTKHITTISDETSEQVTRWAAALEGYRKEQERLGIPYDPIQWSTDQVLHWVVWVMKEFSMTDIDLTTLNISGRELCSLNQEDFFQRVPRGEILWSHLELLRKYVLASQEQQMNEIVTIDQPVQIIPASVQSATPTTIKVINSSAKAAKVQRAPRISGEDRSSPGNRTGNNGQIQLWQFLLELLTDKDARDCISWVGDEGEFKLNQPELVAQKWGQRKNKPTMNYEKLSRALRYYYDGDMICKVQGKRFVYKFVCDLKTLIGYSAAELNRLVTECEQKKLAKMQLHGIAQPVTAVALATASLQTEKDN
# Summary of the method: as §1
# ERG = target: T4, ERG (Homo sapiens, UniProt P11308 1-479); conditions: protein: recombinant; tags: N-terminal GST; dsDNA, one strand shown
# T4 sequence: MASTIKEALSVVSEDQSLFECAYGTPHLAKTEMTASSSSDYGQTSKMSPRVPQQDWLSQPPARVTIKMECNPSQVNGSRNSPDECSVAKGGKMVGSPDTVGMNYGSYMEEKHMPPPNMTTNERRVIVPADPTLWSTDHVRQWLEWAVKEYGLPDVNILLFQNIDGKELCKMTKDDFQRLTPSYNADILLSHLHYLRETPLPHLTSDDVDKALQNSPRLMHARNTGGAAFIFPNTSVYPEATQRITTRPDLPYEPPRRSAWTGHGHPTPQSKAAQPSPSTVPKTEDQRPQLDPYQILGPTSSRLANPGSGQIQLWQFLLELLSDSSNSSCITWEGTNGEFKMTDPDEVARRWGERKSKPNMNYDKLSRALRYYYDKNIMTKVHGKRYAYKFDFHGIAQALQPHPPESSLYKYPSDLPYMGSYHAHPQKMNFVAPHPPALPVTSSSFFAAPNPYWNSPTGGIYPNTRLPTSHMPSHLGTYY
# Summary of the method: as §1
# ELF1 = ELF1 (Homo sapiens, UniProt P32519 1-619); conditions: protein: recombinant; tags: N-terminal GST; dsDNA, one strand shown
# Chain of ELF1 (P32519 whole entry): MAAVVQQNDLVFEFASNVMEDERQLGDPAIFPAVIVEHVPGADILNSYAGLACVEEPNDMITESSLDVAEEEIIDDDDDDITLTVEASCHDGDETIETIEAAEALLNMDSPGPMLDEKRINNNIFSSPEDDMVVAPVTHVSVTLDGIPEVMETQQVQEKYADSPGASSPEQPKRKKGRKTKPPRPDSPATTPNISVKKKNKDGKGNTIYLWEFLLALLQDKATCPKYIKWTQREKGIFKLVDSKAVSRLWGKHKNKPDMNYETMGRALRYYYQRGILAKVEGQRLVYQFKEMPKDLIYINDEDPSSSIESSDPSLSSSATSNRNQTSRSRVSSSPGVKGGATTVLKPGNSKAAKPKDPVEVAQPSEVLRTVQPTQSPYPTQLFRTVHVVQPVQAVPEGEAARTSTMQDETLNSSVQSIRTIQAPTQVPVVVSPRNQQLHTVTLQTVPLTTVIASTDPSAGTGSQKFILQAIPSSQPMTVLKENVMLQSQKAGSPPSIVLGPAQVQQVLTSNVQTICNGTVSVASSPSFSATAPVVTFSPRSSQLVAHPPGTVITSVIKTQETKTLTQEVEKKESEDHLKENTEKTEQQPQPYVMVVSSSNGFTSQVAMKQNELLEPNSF
# Summary of the method: as §1
# EHF = target: T5, EHF (Homo sapiens, UniProt Q9NZC4 1-300); conditions: protein: recombinant; tags: N-terminal GST; dsDNA, one strand shown
# T5 sequence: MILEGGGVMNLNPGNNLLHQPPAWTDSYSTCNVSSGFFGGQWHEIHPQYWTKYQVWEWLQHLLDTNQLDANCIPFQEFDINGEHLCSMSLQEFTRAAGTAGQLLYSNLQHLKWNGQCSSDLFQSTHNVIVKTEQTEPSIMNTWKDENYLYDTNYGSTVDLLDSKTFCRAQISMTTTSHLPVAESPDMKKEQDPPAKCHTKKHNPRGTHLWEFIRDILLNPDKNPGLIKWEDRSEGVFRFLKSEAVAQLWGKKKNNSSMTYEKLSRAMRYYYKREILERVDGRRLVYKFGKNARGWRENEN
# Summary of the method: as §1
# SPIB = SPIB (Homo sapiens, UniProt Q01892 1-262); conditions: protein: recombinant; tags: N-terminal GST; dsDNA, one strand shown
# Chain of SPIB (Q01892 whole entry): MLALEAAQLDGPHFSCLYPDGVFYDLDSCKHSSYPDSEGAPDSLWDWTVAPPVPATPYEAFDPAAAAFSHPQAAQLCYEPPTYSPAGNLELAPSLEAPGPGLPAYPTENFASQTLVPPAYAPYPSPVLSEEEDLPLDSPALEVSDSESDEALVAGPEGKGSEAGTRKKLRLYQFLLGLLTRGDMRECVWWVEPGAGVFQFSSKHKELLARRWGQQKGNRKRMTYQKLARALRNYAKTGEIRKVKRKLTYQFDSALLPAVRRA
# Summary of the method: as §1
# FEV = target: T6, FEV (Homo sapiens, UniProt Q99581 1-238); conditions: protein: recombinant; tags: N-terminal GST; dsDNA, one strand shown
# T6 sequence: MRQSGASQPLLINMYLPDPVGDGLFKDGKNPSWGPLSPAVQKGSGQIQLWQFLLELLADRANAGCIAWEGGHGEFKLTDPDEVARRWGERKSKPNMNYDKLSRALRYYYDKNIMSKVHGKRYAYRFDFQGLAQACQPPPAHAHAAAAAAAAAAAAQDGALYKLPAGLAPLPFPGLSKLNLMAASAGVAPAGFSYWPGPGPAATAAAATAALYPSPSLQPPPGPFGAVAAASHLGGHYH
# Summary of the method: as §1
# ETV5 = ETV5 (Homo sapiens, UniProt P41161 1-510); conditions: protein: recombinant; tags: N-terminal GST; dsDNA, one strand shown
# Chain of ETV5 (P41161 whole entry): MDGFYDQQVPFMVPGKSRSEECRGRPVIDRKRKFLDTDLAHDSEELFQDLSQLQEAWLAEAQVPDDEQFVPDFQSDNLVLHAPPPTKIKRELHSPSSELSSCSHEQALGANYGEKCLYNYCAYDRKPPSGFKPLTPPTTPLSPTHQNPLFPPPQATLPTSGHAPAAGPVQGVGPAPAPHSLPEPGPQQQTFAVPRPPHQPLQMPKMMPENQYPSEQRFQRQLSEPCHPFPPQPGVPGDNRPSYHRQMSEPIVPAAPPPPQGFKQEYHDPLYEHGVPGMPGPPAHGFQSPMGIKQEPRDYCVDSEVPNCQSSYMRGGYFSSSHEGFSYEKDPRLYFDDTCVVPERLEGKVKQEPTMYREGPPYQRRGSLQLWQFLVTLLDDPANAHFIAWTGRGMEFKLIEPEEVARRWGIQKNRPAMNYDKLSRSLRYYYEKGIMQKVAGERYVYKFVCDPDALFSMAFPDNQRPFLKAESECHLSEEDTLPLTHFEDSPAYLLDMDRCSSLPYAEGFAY
# Summary of the method: as §1
# HSF1 = HSF1 (Homo sapiens, UniProt Q00613 1-529); conditions: protein: recombinant; tags: N-terminal GST; chain copies: 3; dsDNA, one strand shown
# Chain of HSF1 (Q00613 whole entry): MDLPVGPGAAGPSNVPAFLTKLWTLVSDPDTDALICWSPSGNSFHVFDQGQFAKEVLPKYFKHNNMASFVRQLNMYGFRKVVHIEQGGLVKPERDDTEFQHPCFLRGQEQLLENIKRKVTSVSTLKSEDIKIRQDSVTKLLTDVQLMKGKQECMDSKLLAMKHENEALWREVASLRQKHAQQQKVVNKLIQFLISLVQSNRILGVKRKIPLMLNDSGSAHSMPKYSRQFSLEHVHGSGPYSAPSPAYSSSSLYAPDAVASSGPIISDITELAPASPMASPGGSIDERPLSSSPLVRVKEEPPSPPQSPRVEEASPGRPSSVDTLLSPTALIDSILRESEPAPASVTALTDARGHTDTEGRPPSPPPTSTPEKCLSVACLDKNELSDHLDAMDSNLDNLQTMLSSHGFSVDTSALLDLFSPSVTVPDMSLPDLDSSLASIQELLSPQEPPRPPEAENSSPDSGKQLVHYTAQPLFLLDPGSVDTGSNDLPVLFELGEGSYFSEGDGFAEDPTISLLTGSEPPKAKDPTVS
# Summary of the method: as §1
# SPIC = target: T7, SPIC (Homo sapiens, UniProt Q8N5J4 1-248); conditions: protein: recombinant; tags: N-terminal GST; dsDNA, one strand shown
# T7 sequence: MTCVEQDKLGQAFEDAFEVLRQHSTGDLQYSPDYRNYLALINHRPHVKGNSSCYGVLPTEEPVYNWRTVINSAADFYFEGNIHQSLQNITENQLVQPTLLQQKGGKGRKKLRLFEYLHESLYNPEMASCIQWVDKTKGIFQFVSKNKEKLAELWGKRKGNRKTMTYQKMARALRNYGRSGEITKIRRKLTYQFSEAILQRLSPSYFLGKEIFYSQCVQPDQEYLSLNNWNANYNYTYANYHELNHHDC
# Summary of the method: as §1
# ELF4 = ELF4 (Homo sapiens, UniProt Q99607 1-663); conditions: protein: recombinant; tags: N-terminal GST; dsDNA, one strand shown
# Chain of ELF4 (Q99607 whole entry): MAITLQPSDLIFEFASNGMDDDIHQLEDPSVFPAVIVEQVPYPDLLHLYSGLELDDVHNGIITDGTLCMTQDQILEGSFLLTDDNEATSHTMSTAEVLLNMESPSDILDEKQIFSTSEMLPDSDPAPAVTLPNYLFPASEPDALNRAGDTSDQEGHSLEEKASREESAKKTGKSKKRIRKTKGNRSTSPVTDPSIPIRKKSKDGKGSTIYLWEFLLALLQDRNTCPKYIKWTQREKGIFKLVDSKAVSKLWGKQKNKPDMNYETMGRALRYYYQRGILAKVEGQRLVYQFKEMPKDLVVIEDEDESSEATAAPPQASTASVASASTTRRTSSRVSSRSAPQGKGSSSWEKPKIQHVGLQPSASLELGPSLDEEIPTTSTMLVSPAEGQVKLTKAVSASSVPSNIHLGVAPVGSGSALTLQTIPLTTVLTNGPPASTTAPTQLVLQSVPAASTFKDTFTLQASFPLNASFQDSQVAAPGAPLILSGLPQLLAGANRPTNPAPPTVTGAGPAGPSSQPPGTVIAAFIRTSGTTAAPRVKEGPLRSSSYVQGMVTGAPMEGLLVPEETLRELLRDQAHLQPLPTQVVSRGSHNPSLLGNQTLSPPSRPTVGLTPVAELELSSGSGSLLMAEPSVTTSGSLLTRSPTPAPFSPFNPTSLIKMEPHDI
# Summary of the method: as §1
# ELK4 = target: T8, ELK4 (Homo sapiens, UniProt P28324-2 1-405); conditions: protein: recombinant; tags: N-terminal GST; dsDNA, one strand shown
# T8 sequence: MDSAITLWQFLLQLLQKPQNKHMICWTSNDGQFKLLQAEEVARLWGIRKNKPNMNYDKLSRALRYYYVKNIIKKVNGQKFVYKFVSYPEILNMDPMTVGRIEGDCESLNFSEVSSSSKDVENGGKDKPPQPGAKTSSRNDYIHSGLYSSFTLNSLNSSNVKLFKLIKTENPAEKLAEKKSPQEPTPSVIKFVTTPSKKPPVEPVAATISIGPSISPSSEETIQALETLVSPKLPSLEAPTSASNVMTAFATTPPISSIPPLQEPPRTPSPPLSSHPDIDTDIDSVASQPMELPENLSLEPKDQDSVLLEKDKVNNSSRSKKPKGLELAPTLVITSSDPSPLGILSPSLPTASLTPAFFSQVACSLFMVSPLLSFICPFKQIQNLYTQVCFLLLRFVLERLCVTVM
# Summary of the method: as §1
# ETV2 = target: T9, ETV2 (Homo sapiens, UniProt O00321 1-342); conditions: protein: recombinant; tags: N-terminal GST; dsDNA, one strand shown
# T9 sequence: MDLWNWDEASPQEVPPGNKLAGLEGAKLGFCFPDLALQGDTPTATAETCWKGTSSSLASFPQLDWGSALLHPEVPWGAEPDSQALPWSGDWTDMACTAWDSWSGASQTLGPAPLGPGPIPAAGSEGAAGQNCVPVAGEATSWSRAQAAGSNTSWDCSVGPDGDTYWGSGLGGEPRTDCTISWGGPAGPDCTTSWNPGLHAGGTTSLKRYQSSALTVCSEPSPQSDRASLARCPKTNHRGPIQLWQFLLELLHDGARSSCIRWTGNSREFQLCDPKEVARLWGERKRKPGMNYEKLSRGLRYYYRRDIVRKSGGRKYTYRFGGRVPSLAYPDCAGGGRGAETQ
# Summary of the method: as §1
# ELF3 = target: T10, ELF3 (Homo sapiens, UniProt P78545 1-371); conditions: protein: recombinant; tags: N-terminal GST; dsDNA, one strand shown
# T10 sequence: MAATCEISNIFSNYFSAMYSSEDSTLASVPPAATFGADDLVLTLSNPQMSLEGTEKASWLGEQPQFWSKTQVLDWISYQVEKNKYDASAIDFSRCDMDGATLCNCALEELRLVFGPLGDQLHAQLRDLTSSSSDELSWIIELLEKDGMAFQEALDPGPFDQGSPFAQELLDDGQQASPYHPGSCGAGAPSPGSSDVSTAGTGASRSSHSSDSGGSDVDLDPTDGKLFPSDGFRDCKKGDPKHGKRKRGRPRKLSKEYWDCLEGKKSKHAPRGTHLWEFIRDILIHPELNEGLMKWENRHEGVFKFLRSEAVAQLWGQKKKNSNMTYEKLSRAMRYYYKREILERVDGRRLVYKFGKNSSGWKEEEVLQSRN
# Summary of the method: as §1
# ETV1 = ETV1 (Homo sapiens, UniProt P50549 1-477); conditions: protein: recombinant; tags: N-terminal GST; dsDNA, one strand shown
# Chain of ETV1 (P50549 whole entry): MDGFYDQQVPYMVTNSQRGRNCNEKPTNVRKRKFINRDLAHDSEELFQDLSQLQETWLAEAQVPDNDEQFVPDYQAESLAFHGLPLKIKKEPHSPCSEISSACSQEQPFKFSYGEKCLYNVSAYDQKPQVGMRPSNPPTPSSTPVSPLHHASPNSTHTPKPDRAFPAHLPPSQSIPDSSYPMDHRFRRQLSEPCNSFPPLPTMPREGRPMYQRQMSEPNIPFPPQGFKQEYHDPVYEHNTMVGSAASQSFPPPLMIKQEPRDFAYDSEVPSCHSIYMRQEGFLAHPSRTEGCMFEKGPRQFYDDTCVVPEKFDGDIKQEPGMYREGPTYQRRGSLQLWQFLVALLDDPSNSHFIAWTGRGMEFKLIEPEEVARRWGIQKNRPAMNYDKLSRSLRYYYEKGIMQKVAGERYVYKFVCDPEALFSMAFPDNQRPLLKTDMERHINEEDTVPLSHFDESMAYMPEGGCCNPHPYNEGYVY
# Summary of the method: as §1
sequence,measurement,setting,value
AAGCAA,binding signal,FLI1,"1.03 fold enrichment (6-mer frequency, TF over GST control)"
same,binding signal,ELK1,"1.08 fold enrichment (6-mer frequency, TF over GST control)"
same,binding signal,GABPA,"1.07 fold enrichment (6-mer frequency, TF over GST control)"
same,binding signal,ERG,"1.02 fold enrichment (6-mer frequency, TF over GST control)"
same,binding signal,ELF1,"1.06 fold enrichment (6-mer frequency, TF over GST control)"
same,binding signal,EHF,"1.02 fold enrichment (6-mer frequency, TF over GST control)"
same,binding signal,SPIB,"1.02 fold enrichment (6-mer frequency, TF over GST control)"
same,binding signal,FEV,"1.05 fold enrichment (6-mer frequency, TF over GST control)"
same,binding signal,ETV5,"1.11 fold enrichment (6-mer frequency, TF over GST control)"
same,binding signal,HSF1,"1.04 fold enrichment (6-mer frequency, TF over GST control)"
same,binding signal,SPIC,"1.03 fold enrichment (6-mer frequency, TF over GST control)"
same,binding signal,ELF4,"1.06 fold enrichment (6-mer frequency, TF over GST control)"
same,binding signal,ELK4,"1.08 fold enrichment (6-mer frequency, TF over GST control)"
same,binding signal,ETV2,"1.01 fold enrichment (6-mer frequency, TF over GST control)"
same,binding signal,ELF3,"1.09 fold enrichment (6-mer frequency, TF over GST control)"
same,binding signal,ETV1,"1.08 fold enrichment (6-mer frequency, TF over GST control)"
